# Data published in PMC12040169 (PLOS Biology, 2025).
# System: T1, C. trachomatis L2/434/Bu expressing GFP (CTL2-GFP)
# T1 construct: L2/434/Bu GFP intracellular growth in HeLa cells
# Set-up: species or system HeLa; C. trachomatis total inclusion area by high-content imaging, normalised to DMSO
# Details: total inclusion area; 28.5 h, 10 µM; inhibitor
# Description: We screened a library of 36,785 small molecules displaying drug-like properties and covering a wide chemical space (Fig 1A and S2A Data). In this process, we also complemented the assay described above with an imaging-based readout (Fig 1B). After measurements of bulk GFP and resorufin fluorescence, cells were fixed, stained with the DNA dye Hoechst, and imaged at a high-content imaging platform to detect chlamydial inclusions (GFP) and host cell nuclei (Hoechst). The total area and number of inclusions in individual wells and the number of nuclei then served as additional proxies for chlamydial growth and host cell viability. […] MICs were calculated as described above.
row,Compound,% of control remaining
1,O=C(c1cccc(S(=O)(=O)F)c1)N1CCCCC1 [CBK074224],0.8769
2,S=P(Oc1ccccc1)(Oc1ccccc1)Oc1ccccc1 [CBK260987],0.9936
3,CCOC(=O)CC(C)(O)P(=O)(OC)OC (stereo not drawn) [CBK261287],1.025
